# From paper PMC7862700, “An all-to-all approach to the identification of sequence-specific readers for epigenetic DNA modifications on cytosine”
# Experiments:
# Experiment in all cases: DAPPL (digital affinity profiling via proximity ligation, sequencing); 10 mM Tris-HCl pH 7.5, 50 mM NaCl, 1 mM DTT, 4% glycerol, room temperature, 30 min; GST-TFs on glutathione beads, 16-mer random dsDNA library, 0.1% formaldehyde crosslink after washing; high values mean tight binding
# FEV = target: T1, FEV (Homo sapiens, UniProt Q99581 1-238); details: protein: recombinant; tags: N-terminal GST; dsDNA, one strand shown
# T1 sequence: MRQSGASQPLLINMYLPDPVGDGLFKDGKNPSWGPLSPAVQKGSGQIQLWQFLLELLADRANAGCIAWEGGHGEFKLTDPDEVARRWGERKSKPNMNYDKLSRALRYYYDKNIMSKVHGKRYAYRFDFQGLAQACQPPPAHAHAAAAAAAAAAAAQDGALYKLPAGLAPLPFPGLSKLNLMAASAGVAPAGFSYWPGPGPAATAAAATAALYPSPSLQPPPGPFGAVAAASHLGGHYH
# How it was run: (§1)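 In yeast, human transcription factors were expressed with a GST fusion, then pulled down on glutathione beads and given DNA barcodes. Pooled with a tag-only sample, they were exposed to 200 nmole of a 16-mer random double-stranded DNA library (Tris/NaCl/DTT/glycerol buffer, room temperature, 30 min), washed, crosslinked with 0.1% formaldehyde, proximity-ligated using BsaI/T4 ligase for 1 h at 37 °C, PCR-amplified and read on an Illumina NextSeq500. Each hexamer's frequency of reads for a factor, divided by the matching frequency for the tag-only sample, gives the binding signal.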
# ETV5 = ETV5 (Homo sapiens, UniProt P41161 1-510); details: protein: recombinant; tags: N-terminal GST; dsDNA, one strand shown
# ETV5, sequence (P41161 whole entry): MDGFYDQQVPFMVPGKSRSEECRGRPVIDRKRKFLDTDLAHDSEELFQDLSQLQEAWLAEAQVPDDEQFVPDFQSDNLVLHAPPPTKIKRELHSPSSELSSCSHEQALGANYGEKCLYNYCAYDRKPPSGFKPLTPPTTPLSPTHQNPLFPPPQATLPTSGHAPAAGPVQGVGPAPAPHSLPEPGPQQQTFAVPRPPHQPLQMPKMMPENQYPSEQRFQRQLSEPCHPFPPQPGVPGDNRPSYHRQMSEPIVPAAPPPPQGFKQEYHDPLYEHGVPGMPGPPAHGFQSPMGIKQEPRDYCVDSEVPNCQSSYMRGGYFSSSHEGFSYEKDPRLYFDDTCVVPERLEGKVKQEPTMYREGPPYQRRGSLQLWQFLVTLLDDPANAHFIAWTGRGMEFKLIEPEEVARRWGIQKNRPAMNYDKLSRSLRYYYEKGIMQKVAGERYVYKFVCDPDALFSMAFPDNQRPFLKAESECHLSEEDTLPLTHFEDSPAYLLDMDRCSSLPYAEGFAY
# How it was run: as §1
# HSF1 = HSF1 (Homo sapiens, UniProt Q00613 1-529); details: protein: recombinant; tags: N-terminal GST; chain copies: 3; dsDNA, one strand shown
# HSF1, sequence (Q00613 whole entry): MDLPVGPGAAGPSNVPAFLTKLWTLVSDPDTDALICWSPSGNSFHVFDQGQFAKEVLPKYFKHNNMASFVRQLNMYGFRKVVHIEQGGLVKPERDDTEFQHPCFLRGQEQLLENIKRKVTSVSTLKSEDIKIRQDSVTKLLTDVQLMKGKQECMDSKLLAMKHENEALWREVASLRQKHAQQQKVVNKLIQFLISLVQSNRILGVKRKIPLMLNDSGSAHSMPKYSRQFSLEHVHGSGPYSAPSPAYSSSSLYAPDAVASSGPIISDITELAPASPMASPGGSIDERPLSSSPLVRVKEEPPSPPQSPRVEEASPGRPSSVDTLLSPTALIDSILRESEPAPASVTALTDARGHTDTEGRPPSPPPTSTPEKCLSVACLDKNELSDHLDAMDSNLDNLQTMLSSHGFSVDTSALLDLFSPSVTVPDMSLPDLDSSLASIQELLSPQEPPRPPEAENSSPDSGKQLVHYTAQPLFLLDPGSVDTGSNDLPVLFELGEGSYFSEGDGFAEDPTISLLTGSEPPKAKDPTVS
# How it was run: as §1
# SPIC = target: T2, SPIC (Homo sapiens, UniProt Q8N5J4 1-248); details: protein: recombinant; tags: N-terminal GST; dsDNA, one strand shown
# T2 sequence: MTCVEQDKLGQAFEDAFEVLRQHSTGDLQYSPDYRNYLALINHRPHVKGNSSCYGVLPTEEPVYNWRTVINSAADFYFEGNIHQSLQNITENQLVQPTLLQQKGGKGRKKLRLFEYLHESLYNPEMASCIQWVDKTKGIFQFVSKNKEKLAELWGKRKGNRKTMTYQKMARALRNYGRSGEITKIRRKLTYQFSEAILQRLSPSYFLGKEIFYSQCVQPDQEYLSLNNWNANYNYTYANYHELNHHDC
# How it was run: as §1
# ELF4 = ELF4 (Homo sapiens, UniProt Q99607 1-663); details: protein: recombinant; tags: N-terminal GST; dsDNA, one strand shown
# ELF4, sequence (Q99607 whole entry): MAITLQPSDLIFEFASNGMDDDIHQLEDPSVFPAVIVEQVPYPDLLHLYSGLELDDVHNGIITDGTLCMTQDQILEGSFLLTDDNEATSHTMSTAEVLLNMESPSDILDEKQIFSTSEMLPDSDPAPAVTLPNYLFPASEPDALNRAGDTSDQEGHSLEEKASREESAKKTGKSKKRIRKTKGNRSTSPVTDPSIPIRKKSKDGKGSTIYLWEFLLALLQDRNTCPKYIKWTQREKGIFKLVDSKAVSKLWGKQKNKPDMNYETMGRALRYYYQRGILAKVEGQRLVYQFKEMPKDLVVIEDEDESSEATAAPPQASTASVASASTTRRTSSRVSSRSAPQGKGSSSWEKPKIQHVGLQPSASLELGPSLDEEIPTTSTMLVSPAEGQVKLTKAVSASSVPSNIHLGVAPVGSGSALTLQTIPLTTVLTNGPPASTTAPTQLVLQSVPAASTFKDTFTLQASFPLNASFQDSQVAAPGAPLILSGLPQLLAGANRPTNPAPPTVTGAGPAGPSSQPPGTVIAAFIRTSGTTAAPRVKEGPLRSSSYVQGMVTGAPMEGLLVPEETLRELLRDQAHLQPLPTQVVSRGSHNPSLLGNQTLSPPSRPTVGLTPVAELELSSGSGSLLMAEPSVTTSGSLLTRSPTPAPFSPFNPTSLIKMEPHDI
# How it was run: as §1
# ELK4 = target: T3, ELK4 (Homo sapiens, UniProt P28324-2 1-405); details: protein: recombinant; tags: N-terminal GST; dsDNA, one strand shown
# T3 sequence: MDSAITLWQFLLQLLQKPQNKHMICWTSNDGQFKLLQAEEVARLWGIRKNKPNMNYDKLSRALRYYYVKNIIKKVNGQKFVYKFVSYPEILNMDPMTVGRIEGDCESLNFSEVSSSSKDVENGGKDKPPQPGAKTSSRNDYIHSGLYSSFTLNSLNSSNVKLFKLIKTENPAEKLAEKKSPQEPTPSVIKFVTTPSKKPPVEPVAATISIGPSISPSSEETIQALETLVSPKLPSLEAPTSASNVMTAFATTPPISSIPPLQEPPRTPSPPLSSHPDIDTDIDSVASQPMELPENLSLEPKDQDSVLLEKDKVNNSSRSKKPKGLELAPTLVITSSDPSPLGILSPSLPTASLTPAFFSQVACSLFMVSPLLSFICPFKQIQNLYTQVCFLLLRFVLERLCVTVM
# How it was run: as §1
# ETV2 = target: T4, ETV2 (Homo sapiens, UniProt O00321 1-342); details: protein: recombinant; tags: N-terminal GST; dsDNA, one strand shown
# T4 sequence: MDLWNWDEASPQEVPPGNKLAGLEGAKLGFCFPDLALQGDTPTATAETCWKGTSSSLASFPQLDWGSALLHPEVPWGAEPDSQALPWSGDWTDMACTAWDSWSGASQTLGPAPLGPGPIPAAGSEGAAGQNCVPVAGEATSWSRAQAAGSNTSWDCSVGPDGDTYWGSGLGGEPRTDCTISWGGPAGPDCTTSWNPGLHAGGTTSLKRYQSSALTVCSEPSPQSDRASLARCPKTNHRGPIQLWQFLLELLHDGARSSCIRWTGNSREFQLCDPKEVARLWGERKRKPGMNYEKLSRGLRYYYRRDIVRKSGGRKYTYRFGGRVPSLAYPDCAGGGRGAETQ
# How it was run: as §1
# ELF3 = target: T5, ELF3 (Homo sapiens, UniProt P78545 1-371); details: protein: recombinant; tags: N-terminal GST; dsDNA, one strand shown
# T5 sequence: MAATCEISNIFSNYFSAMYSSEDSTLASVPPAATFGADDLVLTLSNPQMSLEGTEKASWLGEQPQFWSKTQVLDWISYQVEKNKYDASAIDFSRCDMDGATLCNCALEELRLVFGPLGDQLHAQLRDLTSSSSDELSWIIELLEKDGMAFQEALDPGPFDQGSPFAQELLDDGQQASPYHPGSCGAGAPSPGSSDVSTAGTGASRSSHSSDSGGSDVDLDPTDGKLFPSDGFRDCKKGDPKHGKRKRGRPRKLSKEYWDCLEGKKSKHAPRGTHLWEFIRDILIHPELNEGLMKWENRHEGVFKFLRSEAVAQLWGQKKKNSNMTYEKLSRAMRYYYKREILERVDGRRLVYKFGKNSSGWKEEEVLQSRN
# How it was run: as §1
# CRX = CRX (Homo sapiens, UniProt O43186 1-299); details: protein: recombinant; tags: N-terminal GST; dsDNA, one strand shown
# CRX, sequence (O43186 whole entry): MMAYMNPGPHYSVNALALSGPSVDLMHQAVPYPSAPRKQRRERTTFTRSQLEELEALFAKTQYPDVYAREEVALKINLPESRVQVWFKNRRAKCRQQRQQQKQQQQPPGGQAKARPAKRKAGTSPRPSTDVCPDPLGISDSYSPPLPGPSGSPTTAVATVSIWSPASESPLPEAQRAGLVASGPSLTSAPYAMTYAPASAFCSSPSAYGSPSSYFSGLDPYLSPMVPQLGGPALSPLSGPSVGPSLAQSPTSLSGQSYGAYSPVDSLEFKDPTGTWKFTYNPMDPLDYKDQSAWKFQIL
# How it was run: as §1
# ETV1 = ETV1 (Homo sapiens, UniProt P50549 1-477); details: protein: recombinant; tags: N-terminal GST; dsDNA, one strand shown
# ETV1, sequence (P50549 whole entry): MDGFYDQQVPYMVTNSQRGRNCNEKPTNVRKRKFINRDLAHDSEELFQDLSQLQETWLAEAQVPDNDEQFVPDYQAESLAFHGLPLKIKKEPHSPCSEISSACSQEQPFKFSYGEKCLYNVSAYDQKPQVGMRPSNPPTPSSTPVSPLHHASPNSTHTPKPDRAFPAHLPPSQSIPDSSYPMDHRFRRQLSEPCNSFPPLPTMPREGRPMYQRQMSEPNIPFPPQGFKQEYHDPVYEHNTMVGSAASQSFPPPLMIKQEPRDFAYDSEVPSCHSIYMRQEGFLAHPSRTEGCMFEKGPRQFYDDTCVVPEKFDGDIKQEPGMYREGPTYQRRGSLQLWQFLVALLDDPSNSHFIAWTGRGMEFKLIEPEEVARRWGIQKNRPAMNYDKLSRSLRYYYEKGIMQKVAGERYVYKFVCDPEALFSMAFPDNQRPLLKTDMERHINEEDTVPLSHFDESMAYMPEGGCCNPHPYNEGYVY
# How it was run: as §1
# ERF = target: T6, ERF (Homo sapiens, UniProt P50548 1-548); details: protein: recombinant; tags: N-terminal GST; dsDNA, one strand shown
# T6 sequence: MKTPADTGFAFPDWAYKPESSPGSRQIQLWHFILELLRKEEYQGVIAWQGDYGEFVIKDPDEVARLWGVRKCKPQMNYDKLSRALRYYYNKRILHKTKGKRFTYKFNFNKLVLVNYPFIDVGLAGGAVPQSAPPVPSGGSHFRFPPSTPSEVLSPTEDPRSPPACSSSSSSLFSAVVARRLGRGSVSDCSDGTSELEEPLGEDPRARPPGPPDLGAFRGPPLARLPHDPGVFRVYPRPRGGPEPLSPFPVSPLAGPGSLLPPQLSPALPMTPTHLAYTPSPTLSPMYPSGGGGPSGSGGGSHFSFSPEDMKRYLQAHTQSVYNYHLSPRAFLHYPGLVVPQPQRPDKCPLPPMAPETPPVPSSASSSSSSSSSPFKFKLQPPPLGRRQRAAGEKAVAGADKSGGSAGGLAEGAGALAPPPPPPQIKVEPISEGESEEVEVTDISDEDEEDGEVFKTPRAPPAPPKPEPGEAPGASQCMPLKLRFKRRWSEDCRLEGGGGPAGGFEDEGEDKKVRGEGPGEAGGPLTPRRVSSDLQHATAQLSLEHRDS
# How it was run: as §1
# ETV3L = target: T7, ETV3L (Homo sapiens, UniProt Q6ZN32 1-361); details: protein: recombinant; tags: N-terminal GST; dsDNA, one strand shown
# T7 sequence: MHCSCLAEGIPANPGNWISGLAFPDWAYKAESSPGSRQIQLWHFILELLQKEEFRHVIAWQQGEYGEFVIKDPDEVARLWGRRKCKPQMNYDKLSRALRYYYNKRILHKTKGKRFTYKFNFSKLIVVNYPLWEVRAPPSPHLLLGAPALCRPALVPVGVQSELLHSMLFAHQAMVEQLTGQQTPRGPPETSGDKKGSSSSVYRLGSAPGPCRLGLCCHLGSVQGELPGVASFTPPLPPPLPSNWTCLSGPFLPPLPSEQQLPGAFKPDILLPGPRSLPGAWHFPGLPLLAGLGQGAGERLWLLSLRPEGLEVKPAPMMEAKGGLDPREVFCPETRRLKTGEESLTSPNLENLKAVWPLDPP
# How it was run: as §1
# ETS2 = target: T8, ETS2 (Homo sapiens, UniProt P15036 1-469); details: protein: recombinant; tags: N-terminal GST; dsDNA, one strand shown
# T8 sequence: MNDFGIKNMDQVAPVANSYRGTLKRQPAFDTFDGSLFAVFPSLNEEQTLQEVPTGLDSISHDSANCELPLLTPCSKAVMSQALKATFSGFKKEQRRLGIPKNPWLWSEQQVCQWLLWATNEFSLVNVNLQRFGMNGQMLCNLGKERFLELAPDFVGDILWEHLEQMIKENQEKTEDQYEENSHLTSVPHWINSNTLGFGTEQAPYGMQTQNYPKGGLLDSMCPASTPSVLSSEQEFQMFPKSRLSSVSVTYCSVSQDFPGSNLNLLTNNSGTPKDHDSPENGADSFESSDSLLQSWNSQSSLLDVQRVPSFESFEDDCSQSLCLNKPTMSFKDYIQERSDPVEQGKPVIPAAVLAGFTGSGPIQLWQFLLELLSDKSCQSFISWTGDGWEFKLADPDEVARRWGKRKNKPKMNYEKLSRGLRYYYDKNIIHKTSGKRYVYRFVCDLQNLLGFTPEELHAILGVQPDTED
# How it was run: as §1
# SPDEF = target: T9, SPDEF (Homo sapiens, UniProt O95238 1-335); details: protein: recombinant; tags: N-terminal GST; dsDNA, one strand shown
# T9 sequence: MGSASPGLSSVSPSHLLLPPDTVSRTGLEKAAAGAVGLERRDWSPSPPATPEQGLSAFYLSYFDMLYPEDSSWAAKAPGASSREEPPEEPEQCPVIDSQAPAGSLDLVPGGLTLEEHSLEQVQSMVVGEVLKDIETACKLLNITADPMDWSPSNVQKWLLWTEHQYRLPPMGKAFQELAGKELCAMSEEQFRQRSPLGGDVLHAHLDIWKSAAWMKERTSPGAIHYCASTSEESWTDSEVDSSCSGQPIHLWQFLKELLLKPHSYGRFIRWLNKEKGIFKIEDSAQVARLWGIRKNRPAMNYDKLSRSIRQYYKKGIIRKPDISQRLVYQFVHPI
# How it was run: as §1
# ETV7 = target: T10, ETV7 (Homo sapiens, UniProt Q9Y603 1-341); details: protein: recombinant; tags: N-terminal GST; dsDNA, one strand shown
# T10 sequence: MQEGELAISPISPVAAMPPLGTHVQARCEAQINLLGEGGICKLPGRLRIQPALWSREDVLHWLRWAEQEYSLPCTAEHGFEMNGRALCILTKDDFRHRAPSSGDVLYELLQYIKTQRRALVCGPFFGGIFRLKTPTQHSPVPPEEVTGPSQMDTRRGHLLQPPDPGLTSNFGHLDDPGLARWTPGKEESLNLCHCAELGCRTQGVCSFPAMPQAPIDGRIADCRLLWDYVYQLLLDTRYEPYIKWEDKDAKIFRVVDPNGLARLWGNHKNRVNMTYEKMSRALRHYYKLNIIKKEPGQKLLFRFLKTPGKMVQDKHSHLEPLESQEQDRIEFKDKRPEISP
# How it was run: as §1
# ELF5 = target: T11, ELF5 (Homo sapiens, UniProt Q9UKW6-2 1-255); details: protein: recombinant; tags: N-terminal GST; dsDNA, one strand shown
# T11 sequence: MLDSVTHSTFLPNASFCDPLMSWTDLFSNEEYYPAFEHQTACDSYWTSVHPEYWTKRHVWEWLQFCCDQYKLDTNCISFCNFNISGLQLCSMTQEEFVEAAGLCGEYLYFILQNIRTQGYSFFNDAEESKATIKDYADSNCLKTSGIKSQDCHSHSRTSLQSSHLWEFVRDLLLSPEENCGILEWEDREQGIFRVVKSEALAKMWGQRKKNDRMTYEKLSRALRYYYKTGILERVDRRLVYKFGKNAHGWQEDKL
# How it was run: as §1
# ETV3 = target: T12, ETV3 (Homo sapiens, UniProt P41162-2 1-143); details: protein: recombinant; tags: N-terminal GST; dsDNA, one strand shown
# T12 sequence: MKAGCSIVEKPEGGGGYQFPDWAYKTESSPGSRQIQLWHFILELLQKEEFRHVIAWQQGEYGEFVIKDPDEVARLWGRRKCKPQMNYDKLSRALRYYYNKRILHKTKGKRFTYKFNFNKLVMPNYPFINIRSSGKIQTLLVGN
# How it was run: as §1
# ETV6 = ETV6 (Homo sapiens, UniProt P41212 1-452); details: protein: recombinant; tags: N-terminal GST; dsDNA, one strand shown
# ETV6, sequence (P41212 whole entry): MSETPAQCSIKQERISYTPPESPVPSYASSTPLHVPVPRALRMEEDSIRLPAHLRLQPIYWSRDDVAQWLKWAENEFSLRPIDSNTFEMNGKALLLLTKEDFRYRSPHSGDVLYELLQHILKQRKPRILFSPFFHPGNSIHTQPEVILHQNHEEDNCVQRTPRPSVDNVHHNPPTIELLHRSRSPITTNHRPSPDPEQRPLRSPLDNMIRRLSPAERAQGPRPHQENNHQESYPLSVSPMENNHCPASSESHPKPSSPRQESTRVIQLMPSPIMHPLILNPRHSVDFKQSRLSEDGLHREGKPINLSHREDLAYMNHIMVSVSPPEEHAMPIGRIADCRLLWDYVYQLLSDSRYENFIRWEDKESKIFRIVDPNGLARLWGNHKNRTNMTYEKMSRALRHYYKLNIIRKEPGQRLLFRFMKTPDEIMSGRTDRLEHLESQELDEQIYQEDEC
# How it was run: as §1
sequence,measurement,setting,value
CTAAGC,binding signal,FEV,"1.05 fold enrichment (6-mer frequency, TF over GST control)"
same,binding signal,ETV5,"1.05 fold enrichment (6-mer frequency, TF over GST control)"
same,binding signal,HSF1,"1.56 fold enrichment (6-mer frequency, TF over GST control)"
same,binding signal,SPIC,"1.08 fold enrichment (6-mer frequency, TF over GST control)"
same,binding signal,ELF4,"1.09 fold enrichment (6-mer frequency, TF over GST control)"
same,binding signal,ELK4,"1.16 fold enrichment (6-mer frequency, TF over GST control)"
same,binding signal,ETV2,"1.17 fold enrichment (6-mer frequency, TF over GST control)"
same,binding signal,ELF3,"1.12 fold enrichment (6-mer frequency, TF over GST control)"
same,binding signal,CRX,"2.45 fold enrichment (6-mer frequency, TF over GST control)"
same,binding signal,ETV1,"1.06 fold enrichment (6-mer frequency, TF over GST control)"
same,binding signal,ERF,"1.14 fold enrichment (6-mer frequency, TF over GST control)"
same,binding signal,ETV3L,"1.09 fold enrichment (6-mer frequency, TF over GST control)"
same,binding signal,ETS2,"1.15 fold enrichment (6-mer frequency, TF over GST control)"
same,binding signal,SPDEF,"1.06 fold enrichment (6-mer frequency, TF over GST control)"
same,binding signal,ETV7,"1.04 fold enrichment (6-mer frequency, TF over GST control)"
same,binding signal,ELF5,"1.07 fold enrichment (6-mer frequency, TF over GST control)"
same,binding signal,ETV3,"1.07 fold enrichment (6-mer frequency, TF over GST control)"
same,binding signal,ETV6,"1.08 fold enrichment (6-mer frequency, TF over GST control)"
